Source: PubChem BioAssay (NCI)
About 83,000 compounds went through this panel and 20% of them were active in at least one assay; those are over-represented in the sample as a whole.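 Each cell line was grown in a 96-well plate and treated with one concentration of compound for 48 hours. Values below 10 were considered active.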 Activity calls are given as the source filed them.

system: MDA-MB-468 breast; assay: NCI-60 one-dose screen, 48 h (100 = growth as untreated, 0 = no growth, -100 = all killed); settings: 10 µM unless noted

Row | SMILES | growth
1 | Cc1ccc(/C=C2/C(=O)Nc3cc(Cl)c(-c4csc(N)n4)cc32)cc1 | 15.2% (inactive)
2 | Cc1cc(C)c(S(=O)(=O)N2CCN(c3cc4c(cc3F)c(=O)c(C(=O)O)cn4C3CC3)CC2)c(C)c1 | 65.1% (inactive)
3 | Cc1c(O)cnc2nn(-c3ccccc3)c(=N)n12 | 108% (inactive)
4 | COc1ccc(/C=C2\Oc3cc(OCCCCN4CCCC4)ccc3C2=O)cc1 | 74.5% (inactive)
5 | O=Nc1ccc2ccccc2c1O | 68.3% (inactive)
6 | COc1nc2c(cc1S(=O)(=O)c1ccccc1)CCc1c-2cnn1-c1ccccc1Cl | 40.4% (inactive)
7 | O=C(/C=C1\C(=O)N(Cc2ccc([N+](=O)[O-])cc2)c2ccccc21)c1ccc(OCCN2CCCCC2)cc1 | -63.1% (active)
8 | CC1=C(C(=O)OC(C)C)C(c2ccc3c(c2)OCO3)NC(=S)N1 (stereo not given) | 115% (inactive)
9 | O=S1(=O)NCCN1CCNc1nccc(-c2c(-c3cccc(O)c3)nc3sccn23)n1 | 96.8% (inactive)
10 | CN1CCN(c2ccc(-c3cnc4c(-c5csc6ccccc56)cnn4c3)cc2)CC1 | -26.8% (active)
11 | O=C(N/N=C/c1ccc(Br)s1)c1[nH]c2ccc(Br)cc2c1-c1ccccc1 | -5.18% (active)
12 | CCOc1ccc(NC(=O)Nc2cc(C(C)C)ccc2C)cc1 | 114% (inactive)
13 | CCCCNc1ccc(C#N)c(OCCN(CC)CC)c1 | 90.1% (inactive)
14 | COc1cc(NC(=O)CCSc2nc3ccccc3c(=O)n2Cc2ccccc2)cc(OC)c1OC | 93.3% (inactive)
15 | COc1ccc(-c2ncnc3c2ncn3CC#CCCl)cc1 | 20.8% (inactive)
16 | COc1ccc([C@H]2[C@H](O)C(=O)N2c2cc(OC)c(OC)c(OC)c2)cc1Cl | 10.9% (inactive)
17 | COc1cccc(Oc2ccccc2NC(=O)CNC(=O)c2cccc3ccccc23)c1 | 12.1% [5 µM] (inactive)
18 | CSc1nc(N)c2[nH]c(-c3cc4ccccc4[nH]c3=O)nc2n1 | 1.87% (active)
19 | CC(C)CNCC(O)COc1ccc(C(C)(C)c2ccc(OCC(O)CNCC(C)C)cc2)cc1 (stereo not given) | 62.5% (inactive)
20 | COc1ccc(/C=C2\N=C(c3ccccc3)N(c3cc(OC)c(OC)cc3C(=O)N3N=C(C)CC3=O)C2=O)cc1 | 93% (inactive)

Row | SMILES | growth
21 | CCCCCCCCCCCCCCCCCC1=NC(C)(C)CN1CC(C)O (stereo not given) | 115% (inactive)
22 | Cc1cc(N2CCCC2)nc(N(CCNc2ccnc3cc(Cl)ccc23)Cc2ccco2)n1 | 13.3% (inactive)
23 | COC(=O)CCCCCN=Cc1c(O)c(O)c(C(C)C)c2cc(C)c(-c3c(C)cc4c(C(C)C)c(O)c(O)c(C=NCCCCCC(=O)OC)c4c3O)c(O)c12 | 26.3% (inactive)
24 | O=[N+]([O-])c1ccc(S(=O)(=O)N2CCN(c3ccnc4cc(Cl)ccc34)CC2)c([N+](=O)[O-])c1 | 82.7% (inactive)
25 | c1ccc(-c2cn3ccnc3c(-c3ccc4c(c3)ncn4C3CCCCC3)n2)cc1 | 112% (inactive)
26 | CC(C)CCCCCOC(=O)c1ccccc1SSc1ccccc1C(=O)OCCCCCC(C)C | 109% (inactive)
27 | CCCN1C(=O)/C(=c2\sc3n(c2=O)C2C(NN=3)N(CC)C(=O)N2CC)c2ccccc21 (stereo not given) | 4.78% (active)
28 | Fc1ccc2c(-c3cncn3CCc3ccccc3)c[nH]c2c1 | 74.6% (inactive)
29 | O=C(CSc1nc2c(n1Nc1ccccc1)-c1ccccc1SC2)Nc1nc(-c2ccc(Cl)cc2)cs1 | 59.1% (inactive)
30 | COc1ccc(C(=O)N2c3ccccc3Sc3ccccc32)c(F)c1 | -13.7% (active)
31 | Cc1ccc(NC(=O)CSc2nnc3n(Cc4ccccc4)c(=O)c4c(C)c(C(N)=O)sc4n23)cc1 | 107% (inactive)
32 | CCC(C)Nc1ccc(NC(C)CC)cc1 (stereo not given) | 8.07% (active)
33 | CSc1ccc(-c2cc(-c3ccc(NC(=O)CCCN4CCCC4)cc3)nc(-c3ccc(NC(=O)CCCN4CCCC4)cc3)c2)cc1 | 14.4% (inactive)
34 | N#CCC1=NC(c2cccs2)=Nc2ccccc2S1 | 82.2% (inactive)
35 | C=C1C(=O)O[C@H]2[C@H]1CC/C(COC(=O)c1ccc(C#N)cc1)=C\CC[C@@]1(C)O[C@@H]21 | -17.2% (active)
36 | CC1=NN(c2ccc(S(=O)(=O)O)cc2)C(=O)C1N=Nc1ccc(-c2ccc(N=Nc3ccc(OS(=O)(=O)c4ccc(C)cc4)cc3)c(S(=O)(=O)O)c2)cc1 (stereo not given) | 86.8% (inactive)
37 | CC(=O)OCCCCCCn1c2ccccc2c2c3c(c4c5ccccc5n(C)c4c21)C(=O)N(O)C3=O | 90.4% (inactive)
38 | CCCCCCCCCCC1CO1 (stereo not given) | 94.1% (inactive)
39 | CCN1C2CCC1/C(=C\c1ccc(F)cc1)C(=O)/C2=C/c1ccc(F)cc1 | 11.1% (inactive)
40 | CCc1cccc(Cl)c1 | 113% (inactive)
